Drawing on PMC10726135, “HNF4α isoforms regulate the circadian balance between carbohydrate and lipid metabolism in the liver”, this text covers binding signal for 44 sequences.

The full ranking holds about 18,000 sequences; the median of “log2 normalized intensity” is about 0.39, and the highest 2% start at about 6.6. Shown is part of a subset that was picked to be rich in the highest values.

For this test, the target named is T1, HNF4alpha2 (COS-7 nuclear extract) (Homo sapiens, UniProt P41235 1-474).
T1 sequence: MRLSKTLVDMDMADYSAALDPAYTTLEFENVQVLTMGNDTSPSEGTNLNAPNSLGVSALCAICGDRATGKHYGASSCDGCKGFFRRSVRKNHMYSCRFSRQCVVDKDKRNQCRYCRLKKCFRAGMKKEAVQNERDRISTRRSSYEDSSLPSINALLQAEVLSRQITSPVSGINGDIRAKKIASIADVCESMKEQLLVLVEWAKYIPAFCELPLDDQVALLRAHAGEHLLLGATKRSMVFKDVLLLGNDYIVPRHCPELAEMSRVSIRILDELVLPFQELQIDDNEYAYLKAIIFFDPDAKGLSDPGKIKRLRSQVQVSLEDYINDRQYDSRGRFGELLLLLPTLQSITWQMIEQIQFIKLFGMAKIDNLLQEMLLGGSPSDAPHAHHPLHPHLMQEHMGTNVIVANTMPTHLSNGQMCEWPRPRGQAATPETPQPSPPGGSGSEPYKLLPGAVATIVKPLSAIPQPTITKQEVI
The experiment in a line: protein-binding microarray; COS-7 nuclear extract on double-stranded Agilent 4x180k PBM; binding buffer, salt, pH and temperature not given in the material; high values mean tight binding. To be noted: chain copies: 2; label: 3' end of strand 1 on the slide; dsDNA, one strand shown. In a few lines: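 The binding signal is Agilent software's gProcessedSignal after background correction and normalization. Arrays were a custom Agilent SurePrint G3 4x180k design of double-stranded ~60-nt oligonucleotides with ~44,000 test sequences in quadruplicate, probed with nuclear extracts of COS-7 cells transiently expressing a human HNF4α isoform. Scans were made at 2-µm resolution on an Agilent G2565CA scanner.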
For the sequence “ATCCTTATCTTGTAGAAAAGTGCATGGATTGCCTAGGGAGATTAGAGTATCGGTCGA”, the binding signal turned out to be 0.836 log2 normalized intensity.
To “GTTATGAGTCTGTTGTCTAACATTTTTGACGCCTAGGGAGATTAGAGTATCGGTCGA” belongs 0.629 log2 normalized intensity.
In the case of “GGTGAGTCTTTGCCCCTGGACTTTGAATTTGCCTAGGGAGATTAGAGTATCGGTCGA” it was 4.94 log2 normalized intensity; in that of “CTCAGTCATACCACATGGATGGATTCAGATGCCTAGGGAGATTAGAGTATCGGTCGA”, 0.259 log2 normalized intensity.
To “GTTCTGTACTTTGGAACCTGAAAGAGCAACGCCTAGGGAGATTAGAGTATCGGTCGA” belongs 3.87 log2 normalized intensity; to “AACCTTCATCTCTCTTTGTTGACATCTGCTGCCTAGGGAGATTAGAGTATCGGTCGA”, 0.528 log2 normalized intensity.
For “TGAATATGTACATGGACTTTGAACCAAGATGCCTAGGGAGATTAGAGTATCGGTCGA”, the binding signal turned out to be 8.36 log2 normalized intensity.
In the case of “TCACTGTAACCTTTGCCCCCCAAGTTGAAGGCCTAGGGAGATTAGAGTATCGGTCGA” it was 6.72 log2 normalized intensity; in that of “TTTTCTTGGACTTTGGTCATCCTTTACTTTGCCTAGGGAGATTAGAGTATCGGTCGA”, 6.04 log2 normalized intensity; in that of “CACAGCTCGACCTTTGACCTTCGGCTTCCCGCCTAGGGAGATTAGAGTATCGGTCGA”, 8.84 log2 normalized intensity.
To “GGCATTCTGACCTTTGTCTCCAGGCAAACTGCCTAGGGAGATTAGAGTATCGGTCGA” belongs 4.88 log2 normalized intensity; to “GTCTGCCTGACTCCAGAGTCCAAACTGGGAGCCTAGGGAGATTAGAGTATCGGTCGA”, 2.17 log2 normalized intensity; to “GCTGAGGAATTTGGACTTCAGCCCAGGCTGGCCTAGGGAGATTAGAGTATCGGTCGA”, 3.66 log2 normalized intensity.
To “CCAGATGATCTTTACCCTGGAATGCTGTTAGCCTAGGGAGATTAGAGTATCGGTCGA” belongs 1.33 log2 normalized intensity; to “CATGGGCTGTCACCTTTACCCCCACTCTCCGCCTAGGGAGATTAGAGTATCGGTCGA”, 4.46 log2 normalized intensity; to “ACACAAACTATGACCTTTGAAACTTACATTGCCTAGGGAGATTAGAGTATCGGTCGA”, 5.64 log2 normalized intensity.
As to “GCAGATGGGCAGCACTGTGATTTGTTCAGGGCCTAGGGAGATTAGAGTATCGGTCGA”, the binding signal stood at 0.439 log2 normalized intensity.
For the sequence “GTGACCTTTGCTCCAGTTCCCAATAAGTTGGCCTAGGGAGATTAGAGTATCGGTCGA”, the binding signal was determined as 4.19 log2 normalized intensity.
For the sequence “TGCCCTTGACTTTTTGTGGGGGCAGATGTTGCCTAGGGAGATTAGAGTATCGGTCGA”, the binding signal was 1.86 log2 normalized intensity.
Turning to “TTTGGCCCCCAGAGCCCCGTGTCTCCCTACGCCTAGGGAGATTAGAGTATCGGTCGA”, the binding signal was 4.6 log2 normalized intensity.
For “CCTCCTCTCTGGGTCAAAGGTCATCGCACCGCCTAGGGAGATTAGAGTATCGGTCGA”, the binding signal is 7.54 log2 normalized intensity.
In the case of “AGTGGACTTTGACCTTGTTTTCAATGACTAGCCTAGGGAGATTAGAGTATCGGTCGA” it was 7.31 log2 normalized intensity.
In the case of “TGAACAATTGATTTATAGCCTTTTTGCCCAGCCTAGGGAGATTAGAGTATCGGTCGA” it was 1.29 log2 normalized intensity; in that of “ATGCTAAAGTCTACATTCTAGATGACCCCTGCCTAGGGAGATTAGAGTATCGGTCGA”, 5.66 log2 normalized intensity; in that of “CTGTGTCATCTGAACTCTGACCAACGCCTCGCCTAGGGAGATTAGAGTATCGGTCGA”, 2.73 log2 normalized intensity.
Regarding “CAGAAAAATGGAGCAGCTCTGTATTGAGATGCCTAGGGAGATTAGAGTATCGGTCGA”, the binding signal turned out to be -0.99 log2 normalized intensity.
In the case of “GAGCAGCACTTTTGGAGTTTGACCTGGAGCGCCTAGGGAGATTAGAGTATCGGTCGA” it was 5.38 log2 normalized intensity; in that of “CGCCCCCCAGCGGAAGTCCAGTGGTGTCTTGCCTAGGGAGATTAGAGTATCGGTCGA”, 3.33 log2 normalized intensity; in that of “GCTCTAGACATCGACCTTTGTGGGCTTCAGGCCTAGGGAGATTAGAGTATCGGTCGA”, 2.69 log2 normalized intensity.
For the sequence “CATCATCTTGTAATCTGCTTCCAGTTCCATGCCTAGGGAGATTAGAGTATCGGTCGA”, the binding signal was 0.0747 log2 normalized intensity.
In the case of “GCATCAGGGTCCACAAGGGTTTAAATCTGAGCCTAGGGAGATTAGAGTATCGGTCGA” it was 1.03 log2 normalized intensity; in that of “TGTAACTAACAACTGACCTTGCAGGCCAGGGCCTAGGGAGATTAGAGTATCGGTCGA”, -0.838 log2 normalized intensity.
In the case of “ACATGACCTTTGTCCGTTCCTGCCTGGAGCGCCTAGGGAGATTAGAGTATCGGTCGA” it was 4.82 log2 normalized intensity; in that of “TCTTAACATCAGAAGTTGGACTTTGTACATGCCTAGGGAGATTAGAGTATCGGTCGA”, 9.62 log2 normalized intensity.
To “ATTTATCAAGATGAACTTTGACCCACCTACGCCTAGGGAGATTAGAGTATCGGTCGA” belongs 8.26 log2 normalized intensity; to “GAGACCCATTTTGGACTTTGACCTCCAAAAGCCTAGGGAGATTAGAGTATCGGTCGA”, 10.7 log2 normalized intensity; to “AATTTTTTTTTCTTATCTCACTGGATGTGTGCCTAGGGAGATTAGAGTATCGGTCGA”, 2.22 log2 normalized intensity.
Regarding “CAAGGGTCAGTTCATTAAAAAAAAAAAAAAGCCTAGGGAGATTAGAGTATCGGTCGA”, the binding signal was found to be 1.19 log2 normalized intensity.
On to “ATGCCCCTCCCAGGGACACATGCCCCTTCCGCCTAGGGAGATTAGAGTATCGGTCGA”, for which the binding signal was 5.44 log2 normalized intensity.
To “TCCAGATCAAGGATTTTTTCTTGGACTTTGGCCTAGGGAGATTAGAGTATCGGTCGA” belongs 5.42 log2 normalized intensity; to “GTAATGACATGCAGTATGGGGACTTTGGACGCCTAGGGAGATTAGAGTATCGGTCGA”, 5.99 log2 normalized intensity.
To “GGAGAAGTTTTATGGCAGGGTCGGAATGTCGCCTAGGGAGATTAGAGTATCGGTCGA” belongs 1.55 log2 normalized intensity; to “AGCTGGACTTTGAACTTCATGTGTGGTGCAGCCTAGGGAGATTAGAGTATCGGTCGA”, 6.21 log2 normalized intensity.
To “GAGACAGCTCCACAGCTGGACTTTGGCTGCGCCTAGGGAGATTAGAGTATCGGTCGA” belongs 5.41 log2 normalized intensity.
